Only some compounds are listed: those with a hit (about 2% of all), similar ones and a draw of the others.
A3A deaminase – blocks human APOBEC3A ssDNA deamination | recombinant A3A, FAM/TAMRA ssDNA deamination fluorescence | inhibition, % at 20 µM | 330,000 tested, 0.41% active;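 active = at least 40% inhibition at 20 µM here, with at most 30% in a related deaminase screen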;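 note: plate controls were A3A with DMSO for no effect and wells lacking A3A enzyme for full effect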
Target sequence (P31941 whole entry, looked up): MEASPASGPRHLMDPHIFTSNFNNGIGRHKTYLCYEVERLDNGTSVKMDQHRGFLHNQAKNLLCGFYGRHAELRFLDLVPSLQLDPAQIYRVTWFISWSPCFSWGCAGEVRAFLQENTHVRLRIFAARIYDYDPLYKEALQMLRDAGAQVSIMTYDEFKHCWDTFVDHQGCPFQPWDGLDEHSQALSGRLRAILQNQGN
GC-A act – GC-A (human) enzyme activation; HEK293 GC-A cells, cGMP TR-FRET, EC30 ANP; 0% at EC30 ANP, 100% saturating ANP; activation, % at 10 µM; 370,000 tested, 0.14% active; P16066; AID 1671463; in the data active = activation above about 40%
Neddyl block – cullin neddylation inhibition; P61081+Q13564; TR-FRET cullin neddylation, biochemical; inhibition, % at 25 µM; 360,000 tested, 0.58% active; AID 651699; in the data active = inhibition above about 36%
GC-B act – GC-B (human) receptor activation; P20594; HEK293-GC-B cells, CNP EC30, cGMP TR-FRET; 0% at EC30 CNP, 100% saturating CNP; activation, % at 10 µM; 370,000 tested, 0.11% active;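 active = activation at 10 µM reaching about 35% in either raw or pattern-adjusted values, limit read from the data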
APOBEC3G inh – APOBEC3G (human) deaminase inhibition. inhibition, % at 20 µM. Q9HC16. recombinant A3G, ssDNA deamination FAM/TAMRA fluorescence. 330,000 tested, 0.28% active;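 active = inhibition of at least 40% at 20 µM, with no more than 30% in the related APOBEC3A deaminase screen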;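 note: plate controls were DMSO wells with A3G for no effect and wells lacking A3G enzyme for full effect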
Target sequence (Q9HC16 whole entry, looked up): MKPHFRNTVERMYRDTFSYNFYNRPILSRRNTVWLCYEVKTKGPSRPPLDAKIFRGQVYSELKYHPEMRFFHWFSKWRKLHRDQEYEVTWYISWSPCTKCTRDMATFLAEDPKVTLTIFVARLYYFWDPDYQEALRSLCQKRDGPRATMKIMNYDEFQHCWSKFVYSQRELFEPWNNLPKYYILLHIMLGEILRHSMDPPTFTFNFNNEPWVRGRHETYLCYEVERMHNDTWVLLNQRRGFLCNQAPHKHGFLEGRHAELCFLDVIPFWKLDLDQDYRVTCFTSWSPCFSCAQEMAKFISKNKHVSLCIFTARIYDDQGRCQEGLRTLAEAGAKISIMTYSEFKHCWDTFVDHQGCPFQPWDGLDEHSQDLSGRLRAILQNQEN
PfG6PD inh – PfG6PD (Plasmodium falciparum) enzyme inhibition | PfGluPho enzyme, NADPH resazurin-diaphorase fluorescence | inhibition, % at 20 µM | 350,000 tested, 0.78% active | AID 504690;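 active = inhibition reaching at least a set limit at 20 µM in the primary screen, cut at about 59% in these data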;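 note: 0% = DMSO wells with substrate and 100% = DMSO wells lacking glucose-6-phosphate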
PfG6PD confirm – confirmation of Plasmodium falciparum G6PD inhibitors; 2,400 tested, 34% active; recombinant PfGluPho, NADPH-diaphorase-resazurin fluorescence; shares compounds with PfG6PD inh; inhibition, % at 20 µM; AID 504753;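 active = inhibition of at least 50% at 20 µM in any single replicate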;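 note: 0% = DMSO with substrate and 100% = DMSO lacking glucose-6-phosphate substrate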
Diaphorase 10uM – diaphorase inhibition or oxidation at 10 uM NADPH. shares compounds with PfG6PD inh. 820 tested, 39% active. diaphorase-coupled resazurin reduction, fluorescence, NADPH 10 uM. inhibition, % at 20 µM;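 active = average inhibition reaching 50% or more with the compound at 20 µM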;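 note: resorufin red fluorescence formed as diaphorase reduces resazurin using NADPH; 0% = DMSO with enzyme and 100% = DMSO without enzyme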
Diaph ctr 30uM – counter-screen for P. falciparum G6PD inhibitors: diaphorase inhibitors, oxidizers; shares compounds with PfG6PD inh; Diaphorase/resazurin coupled assay, resorufin fluorescence, 30 uM NADPH; inhibition, % at 20 µM; 820 tested, 29% active; AID 504863;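 active = inhibition averaging 50% or more, tested at 20 µM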;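 note: 0% = DMSO with enzyme and 100% = DMSO wells lacking diaphorase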
* marks the source's active call; other numbers are inactive results; . = not tested or not shown.

SMILES	A3A deaminase	GC-A act	Neddyl block	GC-B act	APOBEC3G inh	PfG6PD inh	PfG6PD confirm	others
Cc1ccc(NC(=O)c2sc(=S)n(-c3cc(C)ccc3F)c2N)cc1	0	3	-4	-1	3	75*	25
CC(COc1ccc(Cl)cc1)CN1CCC(C(O)(c2ccccc2)c2ccccc2)CC1 (stereo unspecified)	.	-8	.	-5	.	.	.
Cc1ccc2nc3c(cc(S(=O)(=O)c4ccccc4)c(=N)n3C3CCCC3)c(=O)n2c1	.	2	-23	0	.	69*	34
O=C(Nc1ccc(F)cc1)OCc1cn(Cc2ccc(F)cc2F)nn1	.	0	.	0	.	.	.
CCN(CC)CCCN1C=C2C(=O)C(C)(OC(=O)CCc3ccccc3)C(=O)C=C2C=C1c1ccc(C#N)cc1 (stereo unspecified)	-4	.	.	.	-9	30	.
O=C(NN=C/C=C/c1ccco1)c1cc(-c2ccc(Cl)cc2)n[nH]1	.	6	.	-17	.	.	.
CCc1ccc2c(c1)C(C)=CC(C)(C)N2	1	6	21	2	-2	7	.
O=C1Nc2ccc(S(=O)(=O)NCc3ccco3)c3cccc1c23	4	1	.	3	-1	63*	44
COc1cccc(C(=O)Nc2sc3c(c2C#N)CCN(C(C)=O)C3)c1	0	-5	7	-8	10	61*	36
Nn1c(-c2cccs2)nc2sc3c(c2c1=O)CCCC3	-21	-1	.	-2	-7	14	.
c1nc(NCC2CCCCO2)c2cc(-c3ccc4c(c3)OCO4)ccc2n1 (stereo unspecified)	.	4	.	1	.	.	.
Cc1ccc(CNC(=O)CSc2nc3ccsc3c(=O)n2Cc2ccccn2)cc1	-2	-2	6	1	-5	13	.
CCOC(=O)c1sc(NC(=O)CSc2nnc(Cc3ccccc3)o2)c(C#N)c1C	-6	.	-11	.	11	88*	60*	Diaphorase 10uM=-24;Diaph ctr 30uM=-18
CCN(CC)C(=O)CC[C@@H]1CC[C@]2(CCCN(Cc3cccc4ccccc34)C2)O1	.	2	.	-1	.	.	.
OCc1ccccc1CNCc1ccccc1	0	-1	-1	-2	-3	2	.
Cc1ccc(C(=O)Nc2nnc(S(=O)(=O)N3CCOCC3)s2)cc1	-2	1	-2	0	-6	101*	62*	Diaphorase 10uM=52*;Diaph ctr 30uM=51*
O=C1C=CC(=O)N1Cc1ccccc1	7	2	-9	-2	17	71*	-16
O=c1cc(-c2ccccc2)oc2cc(O)c(O)c(O)c12	25	-2	-30	-7	13	102*	95*	Diaphorase 10uM=94*;Diaph ctr 30uM=81*
O=C(O)c1cccc(NC(=S)N/N=C/c2ccccn2)c1	0	-1	-1	-1	-5	68*	44
Cc1ccc(F)cc1C(=O)N(Cc1ccccn1)CC1CCCO1 (stereo unspecified)	.	2	.	-6	.	.	.
CCN1CCCC1CNC(=O)c1ccc2c(c1)NC(=O)/C(=C\c1ccc(C)cc1)S2 (stereo unspecified)	-2	10	4	-4	-4	117*	104*	Diaphorase 10uM=-12;Diaph ctr 30uM=-3
CCCOc1ccc(/C=C2/C(=O)ON=C2C)cc1OCC	-3	35	2	19	-6	15	.
O=C(CCCOc1ccc(Cl)cc1Cl)N/N=C/c1cccc([N+](=O)[O-])c1	3	3	5	-4	-2	112*	69*	Diaphorase 10uM=59*;Diaph ctr 30uM=48
COc1ccc(-c2noc(C3CCCN(C(=O)Nc4cc(C)cc(C)c4)C3)n2)cc1 (stereo unspecified)	.	-1	.	-14	.	.	.
COC(=O)C1CN(Cc2ccccc2)CCS(=O)(=O)N1Cc1ccc(Cl)cc1 (stereo unspecified)	.	-7	.	-10	.	.	.
SMILES	A3A deaminase	GC-A act	Neddyl block	GC-B act	APOBEC3G inh	PfG6PD inh	PfG6PD confirm	others
O=C(NNC(=O)c1ccccc1OCc1ccc(F)cc1)c1ccccc1O	-4	-3	.	0	-6	120*	70*	Diaphorase 10uM=67*;Diaph ctr 30uM=50*
CCN(CC)Cc1cc(Nc2c3ccccc3nc3c4ccccc4n(C)c23)cc(CN(CC)CC)c1O	.	-16	-15	-12	.	80*	28
COc1ccc(-n2c(Cc3cccs3)nnc2SCC(=O)Nc2cccc3ccccc23)cc1	.	-14	.	-11	.	.	.
CCc1nnc(NC(=O)c2ccc(Cl)nc2)s1	12	-2	9	-1	10	78*	57*	Diaphorase 10uM=49;Diaph ctr 30uM=41
C#CCN(Cc1ccco1)C(=O)c1nnc2c3cc(OC)ccc3n(S(=O)(=O)c3ccc(OC)cc3)c2n1	.	14	.	21	.	.	.
COC(=O)[C@]12C[C@H](CC(=O)NCc3ccc(C)o3)C(=O)N(Cc3cccc4ccccc34)C1=C[C@H](C(C)(C)C)O[C@@H]2C	.	-8	.	-4	.	.	.
COc1ccc(Cn2c(NC(=O)c3ccccc3)nc(Cc3ccccc3)c2Cc2ccccc2)cc1	.	2	.	2	.	.	.
CCOC(=O)C1=C(N)Oc2cc(O)ccc2C1c1ccccc1 (stereo unspecified)	-1	30	-1	-4	-2	5	.
COCc1cn(-c2ccc3c(c2)[C@@]2(CC(=O)N(C)C2c2ccccc2)C(=O)N3CC(C)C)nn1 (stereo partly specified)	.	-1	.	3	.	.	.
Nc1nonc1-n1nnc(C(=O)N/N=C/c2cccc(F)c2)c1-c1ccccc1	-1	2	-25	-5	-5	85*	44
CCn1c(=O)n(CC(=O)N2CCC(C)CC2)c(=O)c2ccccc21	.	4	.	1	.	.	.
CC1CCc2c(nc3sc4c(c3c2N)CCCC4)C1 (stereo unspecified)	-1	9	-34	0	-6	95*	57*	Diaphorase 10uM=51*;Diaph ctr 30uM=41
Cc1nc(N2CCC3(CC2)OCCO3)c2nnn(Cc3ccccc3F)c2n1	-3	6	-12	10	-4	61*	31
Cn1c(=O)n(Cc2ccccc2Cl)c(=O)c2c1[nH]c(=S)n2C	-3	-2	-8	2	18	60*	33
O=C(CSc1nnc(SCc2ccccc2Cl)s1)N/N=C/c1c[nH]c2ccccc12	-5	5	-2	-10	-7	89*	37
COc1cccc(/C=N/NC(=O)CCCc2ccc(OC)c(C)c2)c1	1	2	-4	-1	0	77*	23
O=C(O)Cn1c(-c2ccccc2)nc2ccccc21	-5	0	19	4	-9	-3	.
CCCCCN1CCCCC(NC(=O)CSc2ccccc2)C1=O (stereo unspecified)	.	7	.	10	.	.	.
O=C(CCCCN1CCCCC1)c1ccccc1	-2	2	1	4	-3	-3	.
COc1ccccc1NC(=O)CNC(c1ccccc1)c1ccccc1	-1	-12	9	-3	-9	-5	.

Bioassay records from PubChem.
